# Sfp PPTase inh: qHTS Assay for Inhibitors of Bacillus subtilis Sfp phosphopantetheinyl transferase (PPTase); 4'-phosphopantetheinyl transferase ffp (Bacillus subtilis), Q9F4F7; AID 1490, 2009; Biochemical Sfp PPTase activity, qHTS; Potency, µM, most hits filed as inhibitors; actives 3.5% (n = 310,000);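 note: the enzyme is Sfp with the accession as filed and its product quenches rhodamine fluorescence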
#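 Sfp 15 nM + cpd, 15 min RT; start w/ rhodamine-CoA 5 uM, BHQ-2-YbbR 12.5 uM (final); 50 mM Hepes pH 7.6, 10 mM MgCl2, 0.01% NP-40, 0.01% BSA; read 525/598 nm at 0 and 30 min.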
# L3MBTL1 block: qHTS Assay for the Inhibitors of L3MBTL1 | Lethal(3)malignant brain tumor-like protein 1 (Homo sapiens), Q9Y468 | AlphaScreen L3MBTL1–H3K9me1 peptide binding | Potency, µM (highest dose often 57.1 µM), actives largely listed as inhibitors | actives 0.66% (n = 230,000) | AID 485360, 2010; note: nearly all actives have a fitted effect of over 60% in size
#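 Read-out is AlphaScreen signal from streptavidin donor and nickel chelate acceptor beads (10 ug/mL final each) bridging L3MBTL1 (50 nM) and biotinylated K9-monomethylated H3(1-15) peptide (75 nM), after 30 min compound exposure at room temperature.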
# G9a block: qHTS Assay for Inhibitors of Histone Lysine Methyltransferase G9a. Histone-lysine N-methyltransferase EHMT2 (Homo sapiens), Q96KQ7. G9a H3K9 monomethylation, AlphaScreen, 2 h. Potency, µM (series often up to 102 µM), usual class: inhibitors. actives 8.8% (n = 350,000). AID 504332, 2011; note: nearly all actives have a fitted effect of over 75% in size
# Target sequence (Q96KQ7 913-1193 limits assumed): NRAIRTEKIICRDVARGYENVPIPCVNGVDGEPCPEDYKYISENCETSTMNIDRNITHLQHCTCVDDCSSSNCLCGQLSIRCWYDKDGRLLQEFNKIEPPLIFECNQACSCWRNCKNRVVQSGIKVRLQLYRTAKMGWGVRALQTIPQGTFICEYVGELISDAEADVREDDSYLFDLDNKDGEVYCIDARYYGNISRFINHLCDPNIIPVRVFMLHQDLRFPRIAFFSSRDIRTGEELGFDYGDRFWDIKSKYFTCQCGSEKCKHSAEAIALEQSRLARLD
#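 G9a (20 nM) preincubated 15 min RT with compounds, then 500 nM biotinylated H3K9 peptide and 20 uM SAM added; 2 h RT reaction. Monomethyl-H3K9 product detected by AlphaScreen with anti-H3K9me1 antibody, streptavidin donor and anti-rabbit IgG acceptor beads.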
# JMJD2A Tudor inh: qHTS Assay for Inhibitors of JMJD2A-Tudor Domain; Lysine-specific demethylase 4A (Homo sapiens), O75164; actives 4.4% (n = 390,000); AlphaScreen JMJD2A-Tudor / H3K4me3 peptide binding; Potency, µM (top dose mostly 114 µM), hits mostly inhibitors; note: nearly all actives have a fitted effect of over 50% in size
# HP1b binding inh: HTS for Inhibitors of HP1-beta Chromodomain Interactions with Methylated Histone Tails; AlphaScreen HP1-beta / biotin-H3K9me3 peptide binding; Chromobox protein homolog 1 (Homo sapiens), P83916; Potency, µM (titrated, usually from 114 µM), actives largely listed as inhibitors; actives 0.56% (n = 390,000); AID 540317, 2011; note: nearly all actives have a fitted effect of over 70% in size
# Target sequence (P83916 whole entry, looked up): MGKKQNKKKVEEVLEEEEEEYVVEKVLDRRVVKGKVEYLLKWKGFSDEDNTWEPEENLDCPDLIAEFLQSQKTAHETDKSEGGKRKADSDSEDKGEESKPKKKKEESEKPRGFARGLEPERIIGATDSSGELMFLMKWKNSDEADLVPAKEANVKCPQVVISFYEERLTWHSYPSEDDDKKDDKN
#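 AlphaScreen: HP1-beta (50 nM) preformed 30 min with biotin-H3(1-18)K9me3 peptide (50 nM) in PBS pH 7.4, 0.01% Tween-20. Compound added for 30 min at RT, then streptavidin donor/nickel chelate acceptor beads (10 ug/mL) for 30 min.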
# BAZ2B inh: qHTS Assay for Inhibitors of BAZ2B; AlphaScreen BAZ2B-H3K14Ac peptide displacement; Potency, µM (top dose mostly 114 µM), usual class: inhibitors; actives 4.4% (n = 360,000); AID 504333, 2011; note: nearly all actives have a fitted effect of over 60% in size
#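 Inhibition is scored as reduced AlphaScreen emission. The BAZ2B/b-H3(5-23)K14Ac complex (50 nM each) in PBS pH 7.4, 0.01% Tween-20 meets compound (up to 110 uM) for 30 min at RT before bead addition.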
# Hits are given with their value; – = inactive; ? = inconclusive; · = no result shown; [ ] = dose if it differs, or a comment. Hits are enriched below; roughly 12% of the tested compounds scored in any of these assays. Calls come from the whole dose curve; as a rule, active = well fitted curve in the direction sought with a large enough effect; inconclusive = small, poorly fitted or top-dose-only effect, or another doubt; inactive = no such curve, though single readings can be large; an effect the other way counts as inactive or inconclusive.
SMILES,Sfp PPTase inh,L3MBTL1 block,G9a block,JMJD2A Tudor inh,HP1b binding inh,BAZ2B inh
COc1ccc(N2CCN(c3oc(Cc4ccccc4)nc3C#N)CC2)cc1,–,–,?,20µM,–,8.9µM
COc1ccccc1N(CC(=O)Nc1cc(S(=O)(=O)N(C)C)ccc1C)S(=O)(=O)c1cccs1,·,–,·,–,–,·
Cn1c(=O)c2[nH]c(-c3ccccc3Cl)c(O)c2n(C)c1=O,?,–,45µM,–,–,–
CCOC(=O)C1CCN(C2=C(NS(=O)(=O)c3ccc(Cl)cc3)C(=O)c3ccccc3C2=O)CC1,–,?,4.47µM,11.2µM,?,8.91µM
O=C(Nc1nccs1)c1ccc(Cl)nc1,–,·,?,–,–,–
CCn1c2ccccc2c2cc(/C=C(/C#N)C(N)=S)ccc21,·,·,·,20µM,?,·
CCSc1nnc(NC(=O)CSc2nc(C)cc(C)n2)s1,–,·,–,–,–,–
CCCOc1ccc(N2C(=O)CC(N3CCN(c4ccccc4F)CC3)C2=O)cc1 (stereo not drawn),–,–,–,–,–,–
O=C(O)COc1ccccc1C(Nc1ccccn1)c1cc(Cl)c2cccnc2c1O (stereo not drawn),–,–,7.9µM,79µM,?,40µM
C[C@@]12CCC(=O)C[C@@H]1CC(=O)[C@H]1[C@H]3CCC[C@]3(C)C(=O)C[C@@H]12 (tested in a mixture with another compound),–,·,–[21.5 µM],·,·,·
Cc1cc(C)c(OCCN(C)Cc2ccccc2)c(Br)c1,–,–,–,–,–,–
COC(=O)[C@@H](N)Cc1ccc(O)c(O)c1,56.2µM,–,–,–,–,–
O=C(NNS(=O)(=O)c1ccccc1)C1CCN(S(=O)(=O)c2ccccc2)CC1,–,–,22µM,–,–,–
Cc1ccc(NC(=O)N2CCN(Cc3nc4ccc(C)cc4o3)CC2)c(Cl)c1,·,·,–,–,–,–
Cc1nc2ccc(NC(=O)c3ccc(Cl)c([N+](=O)[O-])c3)cc2s1,–,–,?,–,–,–
COc1ccc(C(C)=O)cc1CSc1nnc(Nc2ccc(C)cc2C)s1,–,–,35.5µM,?,–,–
COc1ccc(Nc2c(-c3ccco3)nc3cccc(C)n23)cc1,–,·,25.1µM,56.2µM,?,22.4µM
CCOc1ccc2nc(NC(=O)Cn3cnc4c3c(=O)n(C)c(=O)n4C)sc2c1,–,–,79µM,–,–,–
c1ccc2cc(OCCCn3ccnc3)ccc2c1,–,–,25.1µM,3.98µM,?,50.1µM
CC(=O)NC1[C@H](O)C[C@@](O)(C(=O)O)O[C@H]1[C@H](O)[C@H](O)CO (stereo partly drawn),–,·,–[12.7 µM],·,·,·
COc1ccc(N2CCN(CCC3Oc4cc([N+](=O)[O-])ccc4NC3=O)CC2)cc1 (stereo not drawn),–,–,17.8µM,?,?,28.2µM
Cc1ccccc1/C=N/Nc1ccc(Cl)nn1,–,–,10µM,–,–,–
CCOC(=O)c1cc(C#N)c(SCC(=O)c2cc(C#N)c(SC)nc2C)[nH]c1=O,32µM,–,50µM,79µM,–,–
Cc1cccc(N(CC(=O)Nc2ccc(Br)cc2)S(C)(=O)=O)c1C,·,·,–,–,–,–
COc1cccc2c(=O)c3c([nH]c12)OC(C)(C)C3,·,·,·,–,–,·
SMILES,Sfp PPTase inh,L3MBTL1 block,G9a block,JMJD2A Tudor inh,HP1b binding inh,BAZ2B inh
CC(=O)Nc1cccc(-c2cc(C)c3cc4c(cc3n2)OCO4)c1,–,·,50µM,–,–,–
O=S(=O)(NCC1CCN(Cc2ccccc2)CC1)c1ccccc1C(F)(F)F,–,·,–,–,–,–
CCOC(=O)c1cnc2ccc(OC(F)(F)F)cc2c1Nc1ccccc1C(=O)O,·,·,–,–,–,–
COc1ccc(OC)c(CN2CCN(C(=O)CN3C(=O)NC4(CCCC4)C3=O)CC2)c1,·,–,–,–,–,–
COc1cccc(/C=N/NC(=O)N/N=C/c2cccc(OC)c2O)c1O,–,–[2.29 µM],–[0.501 µM],?,–,–
Cc1ccc(S(=O)(=O)N[C@H]2COC(=O)C/C=C\[C@@H](C)[C@H](NS(=O)(=O)c3ccc(C)cc3)COC(=O)[C@H](C)NC(=O)C/C=C\[C@H]2C)cc1,–,·,·,·,·,·
O=C(C1=C(O)C(=O)N(Cc2ccccc2)C1c1ccncc1)c1ccco1 (stereo not drawn),–,–,40µM,?,–,–
CCCn1c(SCC(=O)Nc2cc(Cl)ccc2OC)nc(O)cc1=O,·,–,–[2.33 µM],–,–,–
Cc1ccc(N2CC(C(=O)Nc3nnc(SCc4cccnc4)s3)CC2=O)cc1 (stereo not drawn),–,·,16µM,–,–,–
N#Cc1nc(COc2ccc(-c3ccccc3)cc2)oc1N1CCC(C(N)=O)CC1,·,·,·,–,–,·
Cc1c([C@H]2[C@@H](CC#N)C2(C)C)c2ccccc2n1C,–,–,–[12.7 µM],?,?,22µM
CC(=O)NS(=O)(=O)c1ccc(NC(=S)NC(=O)C2CCC2)cc1,–,·,?,–,–,–
COCCN1C(=O)/C(=C/c2ccc(N3CCCC3)cc2C)SC1=S,–,–,–[0.501 µM],?,–,8.9µM
CC(=O)Oc1c(Sc2ccccc2[N+](=O)[O-])c(C)nn1C(C)(C)C,–,?,45µM,?,–,?
Cc1ccc(CNC(=O)CSc2ccsc2[N+](=O)[O-])cc1,–,–,?,–,–,–
Cc1cc(Nc2ccccc2Cl)c2ccccc2n1,·,·,·,–,–,·
COC(=O)c1c(SCC(=O)Nc2cc(C)cc(C)c2)[nH]c2ccccc2c1=O,·,·,–,–,–,–
S=c1[nH]nc(COc2ccccc2)n1Cc1ccccc1,–,–,3.5µM,89µM,–,–
COCCCn1c(-c2ccc(Cl)cc2)n[nH]c1=S,–,·,4µM,7.9µM,–,–
CC(=O)N1CCc2cc(S(=O)(=O)CCC(=O)NCc3ccc(Cl)cc3)ccc21,–,·,–,–,–,–
C=CCNC(=O)c1ccc(OC2CCN(S(=O)(=O)N(C)C)CC2)cc1,–,–,–,–,–,–
Cc1ccc(NC(=O)N2CCC(=O)N2)cc1,–,–,?,32µM,–,–
Cc1cccc(NC2=C(NC(=O)c3ccccc3)C(=O)c3ccccc3C2=O)c1,20µM,?,3.2µM,25µM,50µM,28µM
